The list is not random: actives were taken first. Their share in the collection is about 11%.
IMPase Li cell: qHTS Assay for Identifying the Cell-Membrane Permeable IMPase Inhibitors: Potentiation with Lithium; CHO-M1 cells, IP1 TR-FRET (IP-One), carbachol + lithium; 0.35% of 210,000 active; AID 1457, 2008; Potency, µM (titrated, usually from 59.4 µM), most hits filed as inhibitors;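 further: IP1 builds up when IMPase is blocked and the TR-FRET signal falls; nearly all actives have a fitted effect of over 50% in size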
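CHO-M1, 2000 cells/well, 16–30 h culture; cpd + low Li+, 30 min 37C; lysis with d2-IP1/Eu-anti-IP1 Ab, 10 min RT; TR-FRET 665/620 ratio and 620 channel; AC50 via Hill.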
PNC assembly inh: High Content Assay for Compounds that inhibit the Assembly of the Perinucleolar Compartment; PC3M PTB-GFP, PNC prevalence imaging, 16 h; active compounds read low; activity change (PNC), negative = inhibition, % at 10 µM; 3.1% of 140,000 active;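 active means readout at or below -70, meaning at least 70% loss of cells showing the perinucleolar compartment, a nuclear body marking cancer cells; inconclusive means readout between -30 and a set limit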
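Compounds are pinned in duplicate onto adhered PC3M cells stably expressing GFP-tagged PTB and incubated 16 h at 37 C. Cells are then fixed, nuclei stained with Hoechst, and PNC-positive cells counted.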
ALDH1A1 inh: qHTS Assay for Inhibitors of Aldehyde Dehydrogenase 1 (ALDH1A1). Potency, µM (titrated, usually from 75.3 µM), usual class: inhibitors. Purified ALDH1A1, NADH fluorescence, propionaldehyde substrate. AID 1030, 2008. 7.3% of 220,000 active; active means well fitted inhibition curve with a large enough effect, not every such curve was filed as active; inconclusive means small, poorly fitted or top-dose-only effect, or another doubt; inactive means no such curve, though single readings can be large or run the other way
Target sequence (P00352 whole entry, looked up): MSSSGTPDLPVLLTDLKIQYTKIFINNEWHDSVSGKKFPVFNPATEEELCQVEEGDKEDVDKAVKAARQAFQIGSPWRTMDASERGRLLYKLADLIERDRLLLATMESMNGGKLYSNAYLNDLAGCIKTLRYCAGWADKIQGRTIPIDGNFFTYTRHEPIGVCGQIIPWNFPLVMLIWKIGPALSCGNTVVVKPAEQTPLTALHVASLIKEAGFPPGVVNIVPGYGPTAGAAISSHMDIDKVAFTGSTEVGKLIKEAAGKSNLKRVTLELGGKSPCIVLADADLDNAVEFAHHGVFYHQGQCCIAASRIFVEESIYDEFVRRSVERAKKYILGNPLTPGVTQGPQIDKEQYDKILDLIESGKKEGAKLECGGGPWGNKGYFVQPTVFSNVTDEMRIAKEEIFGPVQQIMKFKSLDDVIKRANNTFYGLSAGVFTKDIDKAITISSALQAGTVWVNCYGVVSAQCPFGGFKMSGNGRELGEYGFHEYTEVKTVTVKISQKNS
ALOX12 inhib: qHTS Assay for Inhibitors of 12-hLO (12-human lipoxygenase); Potency, µM (highest dose often 57.1 µM), usual class: inhibitors; AID 1452, 2008; Polyunsaturated fatty acid lipoxygenase ALOX12 (Homo sapiens), P18054; 0.12% of 150,000 active; purified 12-hLO, xylenol orange hydroperoxide absorbance; further: nearly all actives have a fitted effect of over 55% in size
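Hydroperoxide output read as Fe(III)-xylenol orange absorbance, 573-to-405 nm ratio, after 30 min reaction with 40 uM arachidonic acid. Enzyme: 150 nM purified human 12hLO, 15 min compound preincubation; 25 mM Hepes pH 7.0, room temperature.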
IMPase inh: qHTS Assay for Identifying the Cell-Membrane Permeable IMPase Inhibitors | Inositol monophosphatase 1 (Rattus norvegicus), P97697 | CHO-M1 cells, IP1 accumulation, HTRF TR-FRET ratio | inhibition (IP1 accumulation), % at 46.1 µM | 120,000 tested, under 10 active | AID 901, 2007; active means well fitted curve in the direction sought with a large enough effect in the signal ratio, not every such curve was filed as active; inconclusive means small, poorly fitted or top-dose-only effect, or a change in a side signal; inactive means no such curve, though single readings can be large or run the other way; the % refers to the signal ratio;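 further: cells stimulated with carbachol in lithium chloride buffer; higher means more IMPase inhibition seen as more IP1 and lower FRET ratio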
Target sequence (P97697 whole entry, looked up): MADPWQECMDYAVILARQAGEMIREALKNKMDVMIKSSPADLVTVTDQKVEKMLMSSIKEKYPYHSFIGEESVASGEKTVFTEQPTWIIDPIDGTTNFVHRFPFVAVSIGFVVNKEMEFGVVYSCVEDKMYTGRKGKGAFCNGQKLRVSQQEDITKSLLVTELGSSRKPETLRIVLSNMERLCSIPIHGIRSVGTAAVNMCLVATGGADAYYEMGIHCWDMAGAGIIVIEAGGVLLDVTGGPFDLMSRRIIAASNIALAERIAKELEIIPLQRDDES
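In this qHTS, compounds (final up to 46 uM) act on CHO-M1 cells that are then activated through the M1 receptor with carbachol, in pH 7.4 buffer containing 50 mM LiCl, for 30 min. IP1 accumulation is quantified by the IP-One immunoassay.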
HPGD block: qHTS Assay for Inhibitors of HPGD (15-Hydroxyprostaglandin Dehydrogenase) | purified HPGD, NADH fluorescence kinetic, PGE2 substrate | 15-hydroxyprostaglandin dehydrogenase [NAD(+)] (Homo sapiens), P15428 | 4.3% of 150,000 active | Potency, µM, usual class: inhibitors; active means well fitted inhibition curve with a large enough effect, not every such curve was filed as active; inconclusive means small, poorly fitted or top-dose-only effect, or another doubt; inactive means no such curve, though single readings can be large or run the other way
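20 nM HPGD preincubated 15 min at room temperature with compound in 50 mM Tris-HCl pH 8, 0.01% Tween 20. Started with 1 mM NAD+ and 30 uM prostaglandin E2; NADH fluorescence (360/450 nm) read 5 times over 30-s intervals, last minus first.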
Numbers stand for hits; 0 = inactive; ? = inconclusive; - = no result given; [ ] = another dose, or the depositor's remark. Unless noted, the call rests on the fitted dose curve; in most records, active means well fitted curve in the direction sought with a large enough effect; inconclusive means small, poorly fitted or top-dose-only effect, or another doubt; inactive means no such curve, though single readings can be large; an effect the other way counts as inactive or inconclusive.

SMILES	IMPase Li cell	PNC assembly inh	ALDH1A1 inh	ALOX12 inhib	IMPase inh	HPGD block
C/C(=N\NC(=O)c1ccc(Cl)c(S(=O)(=O)Nc2ccccc2Cl)c1)c1ccncc1	0	-83	?	0	-	0
Cc1ccc2nc(-c3ccc(NC(=O)COC(=O)c4ccc(=O)[nH]c4)cc3)sc2c1	0	0	3.55µM	0	-	?
Cc1ccc2nc(-c3ccc(NC(=O)CCS(=O)(=O)c4ccccc4)cc3)sc2c1	12.6µM	0	?	0	0	?
CCOC(=O)/C(C#N)=C\c1cccnc1	0	-	0	-	-	-
CCc1nc2nc(C)cc(Nc3cc(C)ccc3C)n2n1	-	-	-	-	0	-
COc1ccccc1OC[C@H](O)CN1CCN(CC(=O)Nc2c(C)cccc2C)CC1	-	-	-	0	0	-
c1ccc(-c2nc(C3CCCCC3)no2)cc1	0	0	0	0	0	0
CC1=CC(C)(C)N2C(=O)C(=O)c3cc(OC(=O)c4ccco4)cc1c32	0	-	0.63µM	-	-	-
c1ccc(B2OC[C@@H]3OB(c4ccccc4)O[C@H]([C@@H]4COB(c5ccccc5)O4)[C@@H]3O2)cc1	0	-	0[13.5 µM]	0[11.4 µM]	-	0
COC(=O)C1=C(C(=O)OC)[C@@H]2N(C)c3ccccc3[C@@]23C[C@@H](C(=O)OC)N(S(=O)(=O)c2ccc(OC)cc2)C3=N1	0	-	0[13.5 µM]	0[11.4 µM]	-	0
CCC(CO)NC(=O)c1cc2c(s1)CCC2 (configuration not stated)	0	0	0	0	0	0
CCOc1ccc2c(c1)c1nnc(SCC(=O)N3CCCCC3C)nc1n2C (configuration not stated)	0	0	13µM	0	0	16µM
Cc1cc(C(=O)CSc2nc3ccccc3o2)c(C)n1CC1CCCO1 (configuration not stated)	0	?	0	0	0	0
COc1cccc2c3c(c(C)nc12)CC(CO)O3 (configuration not stated)	0	-	?	-	-	?
Cn1nc(-c2ccc(C(=O)O)cc2)c2ccccc2c1=O	0	0	0	0	0	7.9µM
O=C(Nc1cc(Cl)ccc1O)c1cc2n(n1)C(C(F)(F)F)CC(c1ccc3c(c1)OCO3)N2 (configuration not stated)	0	-84	0	0	0	0
O=C(CSc1ncnc2nc[nH]c12)Nc1nnc(SCc2ccc(Cl)c(Cl)c2)s1	0	-	0	-	-	-
COc1ccccc1-n1c(-c2ccccc2)c[nH]c1=S	0	-	2.5µM	-	-	-
CC(C)CC(NC(N)=O)C(=O)Nc1ccc2c(c1)OCO2 (configuration not stated)	0	-	17.8µM	-	-	-
CCOC(=O)N1CCN(c2ncnc3c2[nH]c2ccc(F)cc23)CC1	0	0	0	0	0	0
COc1ccc(-c2cc(=O)c3c(O)cc(O)c(-c4cc(-c5cc(=O)c6c(O)cc(O)cc6o5)ccc4OC)c3o2)cc1	0	-	0	0	-	0
COc1cccc2sc(N3CCN(c4nc5ccccc5s4)CC3)nc12	-	?	14µM	0	0	-
COc1ccc(Cl)cc1NC(=S)NNC(=O)C1(C)CC1(Cl)Cl (configuration not stated)	0	-	28µM	-	-	-
CCSc1nnc(-c2ccncc2)o1	0	0	0	0	0	0
O=C(Nc1cccs1)Nc1ccccc1Cl	0	-82	?	?	0	?
SMILES	IMPase Li cell	PNC assembly inh	ALDH1A1 inh	ALOX12 inhib	IMPase inh	HPGD block
CCCCCC(=O)O[C@H](CC(=O)O)C[N+](C)(C)C	0	-	0	0	0	0
COc1ccc(NS(=O)(=O)c2ccc(S(=O)(=O)N3CCCC3)cc2)cc1	0	0	1µM	0	0	0
COC(=O)NC(/C(C(=O)OC)=C(\C)NCc1ccccc1)c1cccc(F)c1 (configuration not stated)	-	-	0[13.5 µM]	-	-	-
Cc1ccc(N2CCN(C(=O)N3CCOCC3)CC2)cc1C	0	-	0	-	-	-
CCSC1=C(C#N)C2(CCCCC2)C(C#N)=C(N)N1	0	0	10µM	0	0	0
CCOc1ccc2cc(-c3nnc(Nc4ccc(C)cc4)s3)c(=O)oc2c1	-	-	-	-	0	-
O=C(NCCCCCCNC(=O)ON=C1CCCCC1)ON=C1CCCCC1	0	-	0	0[0.00818 µM]	-	0
CN(C)CCCNCCCNC(=O)c1ccncc1	0	0	0	0	0	0
OCCOCCN1CCN([C@@H](c2ccccc2)c2ccc(Cl)cc2)CC1	0	-	0	0	0	0
CN1C(=O)C(O)(CC(=O)c2ccncc2)c2ccccc21 (configuration not stated)	0	0	?	0	0	0
COc1ccc(OC)c(C2SCCN2S(C)(=O)=O)c1 (configuration not stated)	0	0	0	0	0	0
COc1cccc(NC(=O)CSc2nc3ccccc3c(=O)n2CCCC(=O)N2CCCC2)c1	0	?	?	0	?	28µM
COc1ccc(CCNC(C)=O)cc1	0	0	0	0	0	0
CC(C)c1ccc2oc(-c3ccc(Cl)c(NC(=O)Cc4ccccc4)c3)nc2c1	-	-	-	-	0	-
O=C(NC1CCCC1)c1cnn2c(C(F)(F)F)cc(-c3ccc4c(c3)OCO4)nc12	?	?	0	0	0	0
NNC(=O)c1ccc(Cn2cc(Cl)cn2)cc1	0	0	11µM	0	-	0
CC1=CC(=O)C2=C(C)C[C@@H]3OC(=O)[C@@H](C)[C@H]3C=C12	0	-	0	-	-	0
COc1ccc2nc(C)cc(SCC(=O)N/N=C/c3ccccc3)c2c1	0	0	0	0	-	0
CC(C)[C@]1(Cl)CC[C@@H]2[C@]3(C)CCC[C@@](C)(C(=O)O)[C@H]3C[C@H](Cl)[C@@]2(Cl)[C@H]1Cl	0	-	0[13.5 µM]	0[11.4 µM]	-	0
N#Cc1c(-c2ccccc2)nc(-c2ccncc2)[nH]c1=O	0	-	0	-	-	-
Cc1ccc(NC(=O)COc2ccc(-c3nn(C)c(=O)c4ccccc34)cc2)c(C)c1	-	-	-	-	0	-
CCC1CCCCN1Cc1nc2c(c(=O)n(C)c(=O)n2C)n1CC(C)C (configuration not stated)	0	-95	0	0	0	0
COc1ccc(NC(=O)N2CC[C@@]3(CCCN(C(=O)c4c(C)noc4C)C3)C2)cc1	0	-	?	0	-	0
CC(C)(C)C(=O)NC(=S)NCCc1ccccc1	0	0	28.2µM	12.6µM	0	0
Cc1ccccc1N=Nc1c(C)[nH]n(-c2ccccc2)c1=O	0	-	0	-	-	-
O=[N+]([O-])c1cc(-c2ncccn2)c([N+](=O)[O-])s1	0	0	2.2µM	0	-	28µM
Cc1ccc(Cn2c(SCCN3CCOCC3)nc3c2c(=O)n(C)c(=O)n3C)cc1	-	-81	0	0	0	-
COc1ccc(S(=O)(=O)Nc2ccccc2C)cc1	0	?	0	0	0	0
COc1ccc(C(=O)N2CCN(Cc3ccc4c(c3)OCO4)CC2)cc1[N+](=O)[O-]	0	-	1.58µM	-	-	-
COc1ccc(-c2cc(-c3ccc(OC)cc3)c(C#N)c(SC)n2)cc1	11µM	-100	?	0	0	?

Screening data from PubChem.
